Measurements from PubChem BioAssay (Tox21).
Records with an inconclusive call do not appear. A call without a number means that no potency is given here. Some structures have more than one record in an assay (separate samples or runs), and their calls can disagree. Active and inactive are the calls of the source. Calls come from the whole dose curve.

Assay: p53 small molecule agonists, cell-based qHTS assay with rat liver microsomes: qHTS cell viability counter screen (AID 1963580); note: nearly all actives have a fitted effect of over 45% in size
Conditions: p53RE-bla HCT-116 + rat microsomes, ATP viability, 16 h; series mostly up to 66 µM
Source text: National Center for Advancing Translational Sciences [NCATS]
Division of Preclinical Innovation [DPI]
U.S. Environmental Protection Agency [EPA]
National Institutes of Environmental Health Sciences [NIEHS]
National Toxicology Program [NTP]
U.S. Food and Drug Administration [FDA]
p53, a tumor suppressor protein, is activated following cellular insult, including DNA damage and other cellular stresses. The activation of p53 regulates cell fate by inducing DNA repair, cell cycle arrest, apoptosis, or cellular senescence. The activation of p53, therefore, is a good indicator of DNA damage and other cellular stresses. The CellSensor p53RE-bla HCT-116 cell line contains a stably integrated beta-lactamase reporter gene under control of the p53 response elements. The activation of the reporter gene under culture conditions can be detected by fluorescence intensity. This cell line was used to screen the Tox21 10K compound library in the condition of presence of rat liver microsomes and to identify agonists that activate the p53 signaling pathway after in vitro metabolic activation (Ooka et al., Archive of Toxicology 96:1975-1987, 2022). The cytotoxicity of the Tox21 compound library against the p53 RE-bla HCT-116 cell line was tested in parallel by measuring the intra cellular ATP content in the same wells.
Tox21 Assay Protocol Summary:
The p53RE-bla cells were dispensed at 4,000cells/3ul/well in 1536-well black-clear bottom plates. After the assay plates were incubated at 37 C, 5% CO2 incubator for 5 hours, 23 nL of compounds dissolved in DMSO, positive controls or DMSO only was transferred to the assay plate. Following compound addition, 3 uL of rat liver microsomes (Molecular Toxicology, Boone, NC) at final concentration of 0.5 mg/mL and 1uL of B-Nicotinamide adenine dinucleotide 2'-phosphate (NADPH) at final concentration of 0.5 mg/mL were transferred to the assay plate. The plates were incubated at 37 C for 16 hours. 1 uL of LiveBLAzer detection mixture was added to each well and the plates were incubated at room temperature in the dark for 2 h. Fluorescence intensity at 460 and 530 nm emission and 405 nm excitation were measured by an Envision plate reader. For cell viability readout that measures cytotoxicity, 4 ul/well of CellTiter-Glo reagent was added into the assay plates using a Flying Reagent Dispenser. After 30 min incubation at room temperature, the luminescence intensity in the plates was measured using a ViewLux plate reader.
Potency is the fitted concentration of half-maximal effect.

Structure (SMILES) | Potency | activity change, negative = cytotoxicity
COc1ccccc1/C=C/C=O | inactive | –
Cc1ccccc1C | inactive | –
C=CCCCCCCCCCCCC | inactive | –
C=C(C)[C@@H]1CC[C@@H](C)C[C@@H]1O | inactive | –
O=C1c2cccc(O)c2C(=O)c2c(O)cccc21 | inactive | –
CC(C)CCOC(=O)c1ccccc1 | inactive | –
C[N+]1([O-])CCOCC1 | inactive | –
NCCN1CCNC1=O | inactive | –
Cc1oc(C)c(C(=O)Nc2ccccc2)c1C | inactive | –
SCCSCCS | inactive | –
NC[C@H](O)c1ccc(O)c(O)c1 | inactive | –
CC(=O)NC(Cc1ccccc1)C(=O)O (stereo not given) | inactive | –
CC(C)OC(=O)C(O)(CC(=O)O)CC(=O)O | inactive | –
CCC(=O)Nc1cccc(N)c1 | inactive | –
COC(=O)/C=C/c1ccccc1 | inactive | –
C[N+](C)(C)CCO | inactive | –
CC/C=C/CCO | inactive | –
NC(=O)c1ccccc1Cl | inactive | –
[Cl][In]([Cl])[Cl] | inactive | –
CCN(CC)CCN | inactive | –

Structure (SMILES) | Potency | activity change, negative = cytotoxicity
CC(=O)c1ccccc1N | inactive | –
Cc1cccc(N(C)C(=S)Oc2ccc3ccccc3c2)c1 | inactive | –
CCCOCCO | inactive | –
COc1ccc(N)c(OC)c1 | inactive | –
CCOCCOCCOCCO | inactive | –
CC(C=O)Cc1ccc(C(C)(C)C)cc1 (stereo not given) | inactive | –
C=CC(C)(O)CC/C=C(/C)CCC=C(C)C (stereo not given) | inactive | –
CC(C)S | inactive | –
O=C1OC2(c3ccccc31)c1cc(Br)c(O)c(Br)c1Oc1c2cc(Br)c(O)c1Br | inactive | –
COC(=O)c1ccc(C(=O)OC)cc1 | 18.5 µM (active) and inactive | –
CCCCC(CC)COCC1CO1 (stereo not given) | inactive | –
CCCCCCS | inactive | –
CCO/C([O-])=N/c1c[n+](N2CCOCC2)no1 | inactive | –
O=C(O)c1cccc(C(F)(F)F)c1 | inactive | –
CNC(=O)c1c(I)c(NC(C)=O)c(I)c(C(=O)O)c1I | inactive | –
O=C(c1ccc(Cl)cc1)c1ccc(Cl)cc1 | inactive | –
CCCCNc1ccccc1 | inactive | –
O=[N+]([O-])c1cncn1CCN1CCOCC1 | inactive | –
O=C(O)CN(CCN(CC(=O)O)CC(=O)O)CCN(CC(=O)O)CC(=O)O | – | -9.7% [at 13.5 µM] (inactive)
Nc1c(S(=O)(=O)O)cc(Br)c2c1C(=O)c1ccccc1C2=O | inactive | –
